Several values for one entry are separate records, joined by “and”; a condition that tells them apart may be missing. Identical values can stand only once. Compounds without any hit were thinned out: in the full panel of roughly 79,000, 15% have a hit. Some compounds were tested as several samples or in several runs, with calls that do not always agree. Activity calls are given as the source filed them. Rule as the data show it: active = growth inhibition above about 70%; inactive = the rest.
Assay: NCI Yeast Anticancer Drug Screen. Data for the rad50 strain (AID 155);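 also: 0% = growth of vehicle-only cultures of the same strain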
Settings: S. cerevisiae rad50 strain growth inhibition; at 50.0 µM; stronger effect = higher value
Summary of the method: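 Cells are treated with compound, grown, and their growth is then scored against vehicle-only cultures of the same repair-deficient yeast strain.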

| SMILES | growth inhibition |
| --- | --- |
| COc1cccc2c1C(=O)c1c(O)c3c(c(O)c1C2=O)C[C@@](O)(C(C)=O)C[C@@H]3OC1CC(O)C(O)C(C)O1 (some centres undefined) | 84.7% (active) |
| COc1cccc2c1C(=O)c1c(O)c3c(c(O)c1C2=O)C[C@@](O)(C(C)=O)C[C@@H]3OC1CC(N(C)C)C(O)C(C)O1 (some centres undefined) | 86.5% (active) |
| C[N+]1(C)CCC(c2ccccc2)(c2ccccc2)C(=O)C1 | 16.6% (inactive) and 13.2% (inactive) |
| CC[C@@]1(OC(=O)C(N)CCCCN)C(=O)OCc2c1cc1n(c2=O)Cc2cc3ccccc3nc2-1 (some centres undefined) | 80.3% (active) |
| CCN(CCO)CCNc1ccc(C)c2sc3ccccc3c(=O)c12 | 88.2% (active) |
| NC(=O)SCC(=O)NNc1ccccc1 | 48.1% (inactive) and 88.1% (active) |
| CCN(CC)c1ccc(C(=C2C=CC(=[N+](CC)CC)C=C2)c2ccc(N(CC)CC)cc2)cc1 | 67.5% (inactive) |
| Nc1ncnc2c(C3OC(CO)C(O)C3O)scc12 (centres undefined) | 15.8% (inactive) |
| Nc1ccc(Cn2ccc3c4c(N)nc(N)nc4ccc32)cc1 | 33.7% (inactive) |
| Cc1n(CC(C)C)c2c([n+]1C)C(=O)c1ccccc1C2=O | 85% (active) |
| c1ccc(Cc2cc3ccccc3c3ccccc23)cc1 | 20.1% (inactive) |
| Nc1nc(N)c2c(Cl)c(CNc3ccc(Cl)c(Cl)c3)ccc2n1 | 88.1% (active) |
| C=C1CC2(CC(c3ccccc3OC)OC(c3ccccc3OC)C2)OC1=O (centres undefined) | 61.1% (inactive) |
| O=[N+]([O-])c1c(Cl)nc2ccccn12 | 14.4% (inactive) |

Source: PubChem BioAssay (NCI)
